Screening data from PubChem.
Only some compounds are listed: those with a hit (about 18% of all), similar ones and a draw of the others.
TDP1 cell CPT: qHTS for Inhibitors of human tyrosyl-DNA phosphodiesterase 1 (TDP1): qHTS in cells in presence of CPT; chicken DT40 Tdp1-/-;hTDP1 cells + 20 nM CPT, ATP luminescence, 48 h; 12% of 420,000 active; Potency, µM (highest dose often 46.2 µM), actives largely listed as inhibitors; also: nearly all actives have a fitted effect of over 55% in size
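Cell growth measured by CellTiter-Glo luminescence after a minimum 48 h, 37 C compound exposure with 20 nM CPT in Tdp1-knockout DT40 cells stably expressing hTDP1, seeded 400/well; qHTS titration format.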
DT40 TDP1 no CPT: qHTS for Inhibitors of human tyrosyl-DNA phosphodiesterase 1 (TDP1): qHTS in cells in absence of CPT; AID 686978, 2013; 15% of 420,000 active; Potency, µM (doses to about 46.2 µM), actives largely listed as inhibitors; DT40 Tdp1-/- hTDP1 cells, no CPT, ATP luminescence, 48 h; also: nearly all actives have a fitted effect of over 55% in size
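Camptothecin absent (DMSO only). Human TDP1-complemented DT40 knockout cells, 400 cells/well, 37 °C for minimum 48 hr; ATP measured via CellTiter-Glo, 30 min dark incubation, luminescence.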
LDHA block: qHTS assay for inhibitors of human lactate dehydrogenase | L-lactate dehydrogenase A chain (Homo sapiens), P00338 | purified LDHA, NADH/diaphorase-resazurin fluorescence; active compounds read low | activity change, % (values are at about 110 or 230 µM) | 0.15% of 480,000 active; in the data active = activity change below about -30%; inconclusive = mostly about -25% to -30%
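Resorufin fluorescence (ex540/em590), read at 0 and 20 min after diaphorase/resazurin addition, reports the NADH left after a 5 min room-temperature reaction of 2 nM human LDH5 with 0.06 mM NADH and 0.2 mM pyruvate.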
VP16 counter: VP16 counterscreen qHTS for inhibitors of ROR gamma transcriptional activity. Drosophila S2 Gal4-VP16 UAS-luciferase, luminescence, 20 h. Potency, µM (highest dose often 53.6 µM), most hits filed as inhibitors. 3.5% of 310,000 active. AID 2546, 2010;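 also: Gal4-VP16 expression switched on by copper sulfate through the metallothionein promoter; nearly all actives have a fitted effect of over 50% in size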
RORgamma inh: qHTS for inhibitors of ROR gamma transcriptional activity; Drosophila S2 Gal4-RORgamma UAS-luciferase reporter, 20 h; Potency, µM (doses to about 53.6 µM), hits mostly inhibitors; 5.4% of 310,000 active; AID 2551, 2010; also: nearly all actives have a fitted effect of over 60% in size
Target sequence (P51450 whole entry, looked up, the tested form may be a part): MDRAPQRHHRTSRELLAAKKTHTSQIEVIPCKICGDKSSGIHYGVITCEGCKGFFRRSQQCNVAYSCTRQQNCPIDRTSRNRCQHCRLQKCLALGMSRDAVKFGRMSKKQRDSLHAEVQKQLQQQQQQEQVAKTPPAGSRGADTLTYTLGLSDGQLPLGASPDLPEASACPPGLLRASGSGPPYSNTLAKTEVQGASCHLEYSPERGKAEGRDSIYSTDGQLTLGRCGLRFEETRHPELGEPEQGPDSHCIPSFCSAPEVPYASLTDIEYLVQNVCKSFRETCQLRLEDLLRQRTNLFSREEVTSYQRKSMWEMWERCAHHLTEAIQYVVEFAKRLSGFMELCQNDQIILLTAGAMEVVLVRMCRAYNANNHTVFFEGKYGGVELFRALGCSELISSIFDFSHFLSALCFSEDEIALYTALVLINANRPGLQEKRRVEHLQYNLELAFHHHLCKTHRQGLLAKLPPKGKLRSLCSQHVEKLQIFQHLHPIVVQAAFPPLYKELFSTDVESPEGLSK
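In this cell-based reporter format, copper sulfate (700 uM final) drives Gal4–ROR gamma fusion expression from a metallothionein promoter in Drosophila Schneider cells; compounds preincubated 1 hr, reporter read after 20 hr at ambient temperature.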
IL1B secr inh: qHTS for Inhibitors of Inflammasome Signaling: IL-1-beta AlphaLISA Primary Screen; 4.7% of 360,000 active; THP-1 LPS/ATP IL-1B secretion, AlphaLISA, 16 h; active compounds read low; activity change, % at 57.5 µM; AID 743279, 2014; in the data active = activity change below about -50%; inconclusive = mostly about -30% to -49%
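Secreted IL-1B measured by AlphaLISA bead assay after 16 h compound exposure of THP-1 cells; compounds (final up to 57.5 uM) added 1 h before LPS (250 ng/mL) and ATP (1.25 mM) stimulation; lower signal means less secretion.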
Numbers stand for hits; . = inactive; ? = inconclusive; / = no result given; [ ] = dose if it differs, or a comment. Unless noted, calls follow the shape of the dose curve; as a rule, active = well fitted curve in the direction sought with a large enough effect; inconclusive = small, poorly fitted or top-dose-only effect, or another doubt; inactive = no such curve, though single readings can be large; an effect the other way counts as inactive or inconclusive.

SMILES	TDP1 cell CPT	DT40 TDP1 no CPT	LDHA block	VP16 counter	RORgamma inh	IL1B secr inh
Cc1ccc(S(=O)(=O)Nc2cccc3c2O[C@H](CN(C)Cc2ccccc2)[C@@H](C)CN([C@H](C)CO)C3=O)cc1	?	16µM	.	/	/	.
COC(=O)c1ccc(/C=N/Nc2ccc(S(N)(=O)=O)cc2[N+](=O)[O-])cc1	/	/	.	/	/	/
CCC(=O)Nc1ccc(NC(=S)Nc2ccccc2)cc1	.	.	.	.	.	.
CCc1nc(SCC(=O)Nc2ccc(C(=O)OC)cc2)[nH]c1C	/	/	.	/	/	/
COc1cc(C#N)ccc1OCc1ccc(Cl)cc1Cl	/	/	.	/	/	/
C=C1CCC[C@]2(C)C[C@H]3OC(=O)C(CN[C@@H](C)c4ccccc4)[C@H]3CC12 (stereo partly drawn)	?	?	.	.	.	-87
CC(C)CCn1c(SCCO)nc2c1c(=O)[nH]c(=O)n2C	/	/	.	/	/	/
COc1ccc(NC(=O)/C(C#N)=C/C=C/c2ccco2)cc1	8.2µM	9.2µM	.	.	.	-67
COc1cccc(N2CCN(C(=O)CN3C(=O)NC(C)(c4ccc5ccccc5c4)C3=O)CC2)c1 (stereo not drawn)	13µM	16.4µM	.	/	/	.
CCN(CC)CCNC(=S)Nc1ccc2nc(N3CCN(CC)CC3)cc(C)c2c1	?	?	.	.	.	-58.6
O=C(COc1ccc(Cl)cc1Br)Nc1ncn[nH]1	/	/	.	/	/	/
CSc1nc2n(n1)C(c1cccc(Cl)c1)C1=C(CCCC1=O)N2 (stereo not drawn)	/	/	.	/	/	/
Fc1cccc(-c2nc(CSc3ncn[nH]3)co2)c1	/	/	.	/	/	/
CC1Cc2nc(SCC(=O)Nc3ccc(F)cc3)n(C)c(=O)c2S1 (stereo not drawn)	23.1µM	?	.	.	?	.
CCOC(=O)c1c(C)oc2nc(C)nc(NCc3cccc(Cl)c3)c12	?	21µM	.	/	/	/
Cc1ccc(CNS(=O)(=O)c2ccc3c(c2)NC(=O)CS3)cc1	?	14.6µM	.	.	.	.
COc1ccc(-c2nnc(C(C)Sc3nnc(-c4cccs4)n3C3CC3)o2)cc1 (stereo not drawn)	/	/	.	/	/	/
CCOC(=O)c1cc2sccc2n1CC(=O)N1CCCc2ccccc21	?	?	.	.	.	-50.1
Cc1nn(Cc2ccc(C(=O)N3CCN(C(=O)c4ccco4)CC3)o2)c(C)c1[N+](=O)[O-]	.	.	.	.	.	.
CN(c1ccc(C(=O)Nc2ccccn2)cc1)S(=O)(=O)c1ccccc1	.	.	.	?	.	.
Cc1ccc(-c2csc3nc4c5ccccc5c(NCCCN(C)C)nn4c(=O)c23)cc1	?	18.4µM	.	?	?	?
NC(=O)C(OC(=O)C12CC3CC(CC(C3)C1)C2)c1ccccc1 (stereo not drawn)	/	/	.	/	/	/
CC(C)=CC(=O)Nc1cc(Cl)cc(Cl)c1	/	/	.	/	/	/
Cc1[nH]c(=S)c(C#N)c(C)c1Cc1ccc(Cl)cc1Cl	.	.	.	20µM	3.16µM	.
Cc1cc(C)n(-c2cc(N3CCN(S(=O)(=O)c4ccc(Br)cc4)CC3)ccc2[N+](=O)[O-])n1	12µM	12µM	.	.	.	.
SMILES	TDP1 cell CPT	DT40 TDP1 no CPT	LDHA block	VP16 counter	RORgamma inh	IL1B secr inh
COc1ccc(NC(=O)C2CC(=O)Nc3nc(N4CCc5ccccc5C4)[nH]c(=O)c32)cc1 (stereo not drawn)	/	/	.	/	/	/
CC1(CCc2ccccc2)NC(=S)N(c2ccccc2)N1 (stereo not drawn)	.	.	.	20µM	?	.
Cc1ccc(-n2ncc(N(C)C)c(Cl)c2=O)cc1	.	.	.	?	11µM	.
COc1ccc(CNC(=O)c2cc(-c3cc(C)cc(C)c3O)n[nH]2)cc1	?	?	.	.	.	-68
O=C(N/N=C/c1c[nH]c2ccccc12)c1cc(-c2ccccc2)n[nH]1	.	.	.	.	.	-66.0
COc1cc(NC(=O)C2=CC(c3ccc(F)cc3)=NS(=O)(=O)N2C)cc(OC)c1OC	?	23.1µM	.	/	/	/
Cc1ccnc(NC(=S)NC(=O)c2cccs2)c1	?	.	.	4µM	2.2µM	.
Cc1cccc(-n2c(N)cc(=O)nc2SCC(=O)Nc2nnc(C)s2)c1	.	.	.	.	.	.
Cc1cc(NC(=O)Cn2c(=O)n(-c3ccc(C)c(C)c3)c(=O)c3sccc32)no1	/	/	.	/	/	/
O=C(Cn1cc(S(=O)(=O)Cc2ccccc2F)c2ccccc21)Nc1ccc(F)c(Cl)c1	?	?	.	/	/	/
CCCSS/C(CCO)=C(\C)N(C=O)Cc1cnc(C)nc1N	5.3µM	3µM	/	/	/	/
O=C(CN1CCOCC1)N1N=C(c2cc3ccccc3o2)CC1c1ccco1 (stereo not drawn)	/	/	.	/	/	/
CC(C)=CC(=O)Nc1ccc2c(c1)CCC2	/	/	.	/	/	/
COC(=O)c1ccc(C2/C(=C(\O)c3cccc(OC)c3)C(=O)C(=O)N2CCCn2ccnc2)cc1 (stereo not drawn)	/	/	.	/	/	/
CN(C)CCNc1c2c(nc3ccccc13)CCC2	?	18µM	.	.	.	.
CCC(=O)Nc1cccc(NC(=O)c2ccc(C)cc2)c1C	/	/	.	/	/	/
Cc1nc(-c2ccc(C(=O)Nc3cccc(Br)c3)cc2)cs1	?	21µM	.	.	.	.
CCc1ccc(NC(=O)c2nc(S(=O)(=O)Cc3ccccc3)ncc2Cl)cc1	/	/	/	3.16µM	0.282µM	/
C=CCNc1nc(-c2ccc(NC(C)=O)cc2F)cs1	/	/	.	/	/	/
COc1cc(/C=C(/C#N)C(=O)NCCc2c[nH]c3ccccc23)ccc1OCc1ccccc1F	12µM	?	.	.	.	.
O=C(NC1CCCCC1)n1c(=O)oc2ccccc21	?	?	.	.	.	.
CCOc1ccc(N=Cc2ccc([N+](=O)[O-])cc2)c(O)c1	23µM	12µM	.	/	/	-52
CCCN(Cc1ccccc1)C(=O)COc1ccc2ccc(=O)oc2c1	/	/	.	/	/	/
CCc1ccc2c(c1)C(c1ccc([N+](=O)[O-])cc1)=NNC(c1ccc(F)cc1)=N2	21µM	?	.	?	.	-53
CC(C)(C)OC(=O)N1CCC(c2c(C(=O)NC3CCCCC3)cnn2-c2ccc(F)cc2F)CC1	21µM	?	.	/	/	/
COc1ccc2c(CN(C)CCOc3cccc(Cl)c3)cc(=O)oc2c1	/	/	.	/	/	/
